aSyn UTR act: Activators working through SNCA 5'UTR binding (MLPCN); hit rate 7.1% among 300,000; activity score, % (tested at 7.5 µM), hits read low; alpha-synuclein 5'UTR reporter, activators screen; AID 1814; in the data active = activity score below about -60%
Active calls of the source: *. These entries were drawn from the full list.

SMILES	aSyn UTR act
Cc1cc(NC(=O)C2CC2)ncc1NC(=O)c1ccccn1	-92.5*
O=c1[nH]c2ccccc2nc1-c1cccs1	-152.1*
Clc1ccccc1-c1nc(-c2cccnc2)no1	-103.9*
N=C(N)SCc1nc2ccccc2c(=O)n1-c1ccccc1	-94.9*
COC(=O)c1sccc1NC(=O)COc1ccc(C)cc1	-143.6*
CC(C)(C)c1nnc(N/N=C/c2cc(Br)ccc2O)n(N)c1=O	115.5
S=C(c1ccc(-c2ccc(Cl)c(Cl)c2)o1)N1CCOCC1	-155.2*
CC1(C)CC(NC(=O)c2cc(COc3cccc(C(F)(F)F)c3)on2)CCO1 (configuration not stated)	-93.3*
CCOC(=O)c1c(C)oc2c(F)c(F)c(F)c(F)c2c1=O	-85.3*
CC(=O)c1cccc(N=Nc2c(C)[nH]c3ccccc23)c1	-150.0*
Cc1cc2oc(=O)c(CC(=O)NCCCN(C)C)c(C)c2c2occ(C(C)(C)C)c12	61.0
N/C(=N\C(=S)Nc1ccccc1)c1ccccc1	-170.0*
COc1ccc(NC(=O)c2nc(S(=O)(=O)Cc3cccc(C)c3)ncc2Cl)c(OC)c1	82.4
O=C(Nc1cccc(F)c1)c1ccc2ncsc2c1	-203.7*
C/C(=N\N=C\c1ccccc1)c1nnn(-c2nonc2N)c1C	-82.3*
CCOC(=O)c1cc(-c2ccccc2)sc1NC(=O)COC(=O)c1cccc(S(N)(=O)=O)c1	71.6
O=C(Cc1ccccc1)Nc1nc2ccccc2s1	-102.2*
CCOc1ccccc1NC(=S)/C(=C(\[O-])c1ccc2c(c1)OCCO2)[n+]1ccc(CC)cc1	-64.2*
Cc1ccc(-c2cc3c(N=O)c4ccccc4c-3n[nH]2)cc1	91.7
O=C(Nc1cccc2cccnc12)c1ccc(Cl)cc1	-75.5*
CC(=O)Oc1ccccc1/C=C/c1ccc2ccccc2[n+]1C	-62.5*
O=C(Nc1ncc([N+](=O)[O-])s1)c1ccco1	-98.1*
CC(C)Sc1nnc(Nc2ccccc2)s1	-178.3*
CCCC(=O)Nc1ccc2oc(-c3cccnc3)nc2c1	-79.8*
C/C(=N\NC(=O)COc1ccccc1[N+](=O)[O-])c1cccs1	-146.2*
SMILES	aSyn UTR act
CC(=O)c1c(C)[nH]c(C(=O)OCC(=O)N2CCc3ccccc32)c1C	-130.7*
Cc1ccnc(NC(=O)c2cc3ccccc3o2)c1	97.0
COCc1c(C(=O)Nc2nc(C)cs2)oc2ccccc12	-87.5*
Cc1ccc(C(=O)NC(=S)N(C)C2CCCCC2)cc1	-84.0*
Cc1ccc(-c2nn(-c3ccccc3)cc2CSC(=N)N)cc1	119.5
CCc1ccc(/C=N\NC(=O)c2ccc(Br)o2)s1	-167.2*
O=C(Nc1ccnc(=O)[nH]1)c1sc2ccccc2c1Cl	-111.1*
CCOC(=O)c1sc(=NC(=O)c2ccccc2)n(C)c1C	-133.6*
CN1C(=O)NC(c2cccc(O)c2)C(C(=O)c2cccs2)C1(O)C(F)(F)F (configuration not stated)	-138.8*
CCOc1ccc(-c2nnc(-c3ccco3)o2)cc1OCC	-76.1*
COc1ccccc1-c1cc(C(=O)NC2CCCC2)no1	-97.6*
O=C(Nc1ccc2oc(-c3ccc(F)cc3)nc2c1)c1ccccc1F	-113.5*
O=C(Nc1ccc(-n2ccc(C(F)(F)F)n2)cc1)c1cccs1	-175.6*
COc1nc(C)ccc1-c1noc(-c2ccncc2)n1	-124.9*
CSc1ccccc1NC(=O)C(=O)c1c[nH]c2ccccc12	-146.0*
COc1ccc2cc(OCC(=O)NNC(=O)Nc3ccc(C(C)=O)cc3)ccc2c1	-88.4*
Cc1cc(N2CCOCC2)nc2ccc(NC(=O)CCC(=O)N3CCC(C)CC3)cc12	-104.8*
Cc1ccccc1C(=O)NC(=S)Nc1ncccn1	-66.2*
CC(C)c1ccc2nc(SCC(=O)NCC3CCCO3)c(C#N)cc2c1 (configuration not stated)	-142.9*
Cc1cc(NC(=O)c2ccc3c(c2)OCCO3)no1	61.8
N#CC(=C1CCCC1)c1nc(-c2ccccc2O)cs1	-209.5*
O=C(NC(=S)NCCO)c1sc2ccccc2c1Cl	-143.4*
O=C(NC1=NCCS1)c1ccc(OCC2CCCO2)cc1 (configuration not stated)	-77.0*
CCCCNC(=O)C1CCN(Cc2ccc(OCc3ccccc3)cc2)CC1	-218.9*
Cc1ccnc(NC(=O)/C=C/c2ccccc2[N+](=O)[O-])c1	-118.2*
SMILES	aSyn UTR act
C(=N\Nc1ccccn1)/c1ccc(N2CCOCC2)cc1	-182.4*
COC(=O)c1c(-c2ccc(Br)cc2)noc1N	-65.0*
COc1cc(C(=O)Nc2ccc3nc(N4CCN(C)CC4)cc(C)c3c2)cc(OC)c1OC	-103.0*
Cc1nc(C)c(-c2csc(Nc3ccc(F)cc3)n2)s1	-152.2*
c1ccc2oc(-c3csc(NCC4CCCO4)n3)cc2c1 (configuration not stated)	-109.7*
O=C(Nc1ccc2c(c1)OCCO2)c1ccc(CN2CCOCC2)cc1	-148.1*
COc1cccc2c1C(=O)c1ccc3ccccc3c1C2=O	-141.2*
CC(=O)c1ccc(OCc2cc(C(=O)N3CCN(c4ccccc4)CC3C)no2)cc1 (configuration not stated)	-163.3*
COc1cccc(NC(=O)CSc2nnc(-c3cccc(OC(C)C)c3)n2N)c1	-73.2*
COc1cc(/C=C/C(=O)NC(C)(C)C)ccc1OCc1ccccc1	59.4
Cc1nc(NC(=O)c2ccccc2)sc1-c1csc(Nc2ccc(C(=O)O)cc2)n1	-73.3*
Cc1occc1C(=O)N/N=C/C(Br)=C\c1ccccc1	-108.0*
COc1cc2c(cc1NC(=O)c1ccccc1F)CCCC2	-270.3*
O=C(Nc1ccc(Cc2ccncc2)cc1)c1ccc([N+](=O)[O-])o1	-150.3*

High-throughput results: PubChem, Broad Institute
